PTK2B oligo ant – antagonists of human Pyk2 oligomerization; AID 1347419; Q293 cells, Pyk2 FERM NanoBiT luminescence; hits give low values; 99,000 compounds, 0.83% hits; z-score (the deposit names both 25 µM and 10 µM);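 active means Z-score of -3 or lower, scaled per plate to the spread of control and sample wells; inactive means z-score above -3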;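 further: negative z-score means lost luminescence so less FERM oligomerization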
Cav32 inh – human Cav3.2 channel inhibition, primary screen; Cav3.2-expressing cells, Fluo-4 calcium fluorescence FDSS; hits give low values; B-score at 10 µM; 100,000 compounds, 4% hits; AID 449739;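 active means single-dose well whose peak fluorescence ratio is a statistical outlier from its plate by either plate-standardised score or position-corrected B-score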
PostGolgi ctrl – yeast control strain growth, post-Golgi counter-screen; inhibition, % at 10 µM; efflux-deficient yeast background strain, growth absorbance A615, 16 h; 98,000 compounds, 5% hits
PostGolgi yeast – growth inhibition of a yeast mutant, post-Golgi transport screen; post-Golgi transport phenotypic cell assay; 98,000 compounds, 0.9% hits; inhibition, % at 10 µM;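 further: yeast cells grown in 1536-well plates; yeast grown about 18 h at 30C before absorbance read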
An asterisk follows results filed as active; / = no result shown. Only some compounds are listed: those with a hit (about 8% of all), similar ones and a draw of the others. Unless noted, no stated cut-off is given here; in the data, active means inhibition above about 30%; inactive means the rest.

SMILES	PTK2B oligo ant	Cav32 inh	PostGolgi ctrl	PostGolgi yeast
Cc1ccc(S(=O)(=O)n2nc(OC(=O)c3c(-c4ccccc4Cl)noc3C)cc2N)cc1	0.17	-7.4*	1	-1
N#Cc1ccccc1NC(=O)Nc1cccc(Cl)c1	0.6	/	-1	3
Cc1[nH]c2ccccc2c1SCC(=O)N1CCN(c2ccccc2)CC1	/	-3.2	15	-1
CC1=C(C(=O)OCc2ccccc2)C(c2ccccc2OS(=O)(=O)c2ccc(C)cc2)NC(=O)N1CCCC(=O)O (configuration not stated)	/	-1.1	/	/
COc1ccc(-c2cc(C(=O)N3CCCc4ccccc43)no2)cc1	-1.5	/	9	1
COc1ccc(/C=C/C(=O)c2sc(-c3ccccc3)nc2C)cc1	0.49	-1.1	11	4
CCc1nc2oc3ccccc3c(=O)c2c(=O)n1-c1ccccc1	-1.5	0.032	30*	-6
CCc1nnc(NC(=O)C2Cc3ccccc3CN2S(=O)(=O)c2cccs2)s1 (configuration not stated)	-1.7	-0.14	14	-5
COCCNC(=O)c1c(N)n(-c2ccccc2)c2nc3ccccc3nc12	-0.15	-0.31	7	4
Nc1cc(N)nc(SCC(=O)Nc2ccc(Br)cc2Cl)n1	-0.63	0.32	/	/
Nc1nonc1C(=O)NCCNCc1ccccc1OCc1ccccc1F	0.71	-6.1*	31*	-4
Cc1ccc(S(=O)(=O)NCc2ccco2)cc1C	-0.67	-0.016	7	-3
NC(=O)c1cccc(-c2cc(Nc3ccc(OC(F)(F)F)cc3)ncn2)c1	/	-0.0014	/	/
COC(=O)CSc1nc2ncccc2[nH]1	0.37	1.2	35*	6
Cc1cccc(NC(=O)c2c(O)c3cccc4c3n(c2=O)CCC4)n1	/	1.1	-1	2
CC1Cc2ccccc2N1c1nc(C2CC2)nc2c1nnn2Cc1ccccc1 (configuration not stated)	-1.2	-0.53	/	/
COC(=O)Cc1c[nH]c2cccc(OCC(O)CN(Cc3ccc([N+](=O)[O-])cc3)C(C)(C)C)c12 (configuration not stated)	-0.89	-6.4*	9	5
Cc1cc(Cl)ccc1NC(=S)NCc1ccc(Cl)cc1	-1.3	0.1	-2	6
O=C(CN1CCN(c2ccccc2)CC1)Nc1ccc(Oc2ccccc2)cc1	0.31	-1.7	42*	4
CCOc1cc2c3c(c1)C1(C(=O)N3C(C)(C)C=C2C)C(C#N)=C(N)Oc2cc(O)ccc21 (configuration not stated)	-0.68	-5.6*	10	-3
COc1cc(-c2c(C#N)c(N)nc3c2CCCC3)cc(OC)c1OC	0.1	-0.71	3	4
CCOc1ccc(/C=C/[N+](=O)[O-])c2ccccc12	0.5	0.87	81*	78*
Clc1ccc(-c2nn3cnnc3s2)c(Cl)c1	0.78	-1.3	11	5
O=C(COc1ccccc1)NC(Cc1c[nH]c2ccccc12)C(=O)O (configuration not stated)	0.48	0.58	26	10
CCC1CCc2c(sc(NC(=O)c3ccoc3C)c2C(N)=O)C1 (configuration not stated)	0.58	0.8	30*	-1
SMILES	PTK2B oligo ant	Cav32 inh	PostGolgi ctrl	PostGolgi yeast
Cn1ncc(Cl)c1C(=O)NC(=S)Nc1sc2c(c1C#N)CCCCC2	0.09	-0.21	-5	-4
COCCCN=C(c1ccco1)n1c(=S)nc(-c2ccco2)n(CCCOC)c1=S	0.9	-0.13	21	1
CCN(CC)S(=O)(=O)c1ccc(S(=O)(=O)N(CC(=O)Nc2ccccc2)CC2CCCO2)cc1 (configuration not stated)	-0.11	-1.2	/	/
COC(=O)C1=C(C)OC(N)=C(C#N)C1c1c(C)nn(-c2ccccc2)c1Cl (configuration not stated)	-1.9	-5.1*	30	0
Cc1ccc(Oc2nccc(-c3ccc(Cl)cc3)n2)cc1	1.1	0.73	5	7
CC(C)CCNC(=O)C1CCC(=O)N1C(C)C (configuration not stated)	-0.27	0.24	23	18
C/C(CCc1ccc2c(c1)OCO2)=N\N=C1\NC(=O)CC(C(=O)Nc2ccccc2)S1 (configuration not stated)	0.67	-3.8	-6	8
CCOC(=O)N1CCN(C(=O)C2CCN(Cc3nc(-c4ccccc4C)oc3C)CC2)CC1	/	/	2	5
O=C(OCc1ccc(F)cc1)c1ccc2c(c1)-c1ccccc1C2=O	-1.1	0.17	38*	2
Cc1ccc2nc(NC(=O)C3CCN(S(=O)(=O)c4cccs4)CC3)sc2c1	-0.39	-3.5	44*	38*
CCc1nccn1S(=O)(=O)c1ccc(Br)cc1Br	-0.15	-1.2	2	-2
COc1ccc(NC(=O)c2ccco2)cc1NC(=O)c1cccc(OC(C)C)c1	0.86	-5.6*	27	-4
CN(Cc1ccccc1)Cc1nc2c(c(=O)n(C)c(=O)n2C)n1Cc1ccc(F)cc1	-1	-4.3*	27	-11
N=c1c2c(-c3ccccc3)c(-c3ccccc3)n(Cc3ccco3)c2ncn1CCO	-1.4	-7.4*	/	/
Cc1[nH]c(=O)cc2ccccc12	0.17	0.74	3	-8
CCOC(=O)c1cc2c(C)n(-c3ccc(OCC)cc3)c(C)c2ccc1=O	-0.41	-2.9	5	0
COC(=O)C1=C(O)C(C(=O)OC)C(c2ccc(C)cc2)C(C#N)(C#N)C1c1ccc(C)cc1 (configuration not stated)	-1.3	-5.6*	/	/
CC1CN(C(=O)Cc2ccc(-c3ccccc3)cc2)CC(C)O1 (configuration not stated)	-1.4	0.92	4	0
N#CC1=C(N)NC(SCC(=O)Nc2ccc(Br)cc2)=C(C#N)C12CCCCC2	-1.6	-6.5*	-9	-8
NS(=O)(=O)c1ccc(NC(=O)C2COc3ccccc3O2)cc1 (configuration not stated)	/	-0.62	4	11
O=C(NCCCn1ccnc1)Nc1cccc(Cl)c1	1.6	0.24	36*	7
Cn1c(-c2nnn(-c3ccc(F)cc3)n2)cc2ccccc21	/	-0.0073	/	/
CCSc1nnc(NC(=O)NCC(F)(F)F)s1	-0.66	-0.0015	-4	45*
COc1ccccc1CNC(=O)C(CC(C)C)NC(=O)C1CCC(C)CC1 (configuration not stated)	0.04	-5.8*	11	15
Cc1cc(C)cc(Oc2ccc(C(F)(F)F)cc2C#N)c1	-0.38	-0.14	-1	-1
SMILES	PTK2B oligo ant	Cav32 inh	PostGolgi ctrl	PostGolgi yeast
COC(=O)C[C@H]1c2cc(F)ccc2S(=O)(=O)N1Cc1ccccc1	/	0.91	/	/
Cc1ccccc1-n1nc(C(=O)c2cccs2)cc(-c2nc3ccccc3[nH]2)c1=N	-2.9	-0.11	/	/
CC(C)c1ccc(NC(=O)C(c2ccc3c(c2)OCO3)N2CCC3(CC2)OCCO3)cc1 (configuration not stated)	-2	-7.5*	11	-2
ONC=Nc1cccc2nonc12	-0.18	-0.12	-1	-1
C=CCSc1nnc(-c2ccncc2)n1-c1ccc(OCC)cc1	-0.08	-0.0071	31*	5
COc1ccc(/C=C2\CCc3ccccc3C2=O)cc1Cn1nc(C)cc1C	-1.5	-4.3*	22	-7
Oc1ccc(Br)cc1/C=N/n1cnc2ccccc21	0.41	0.75	32*	3
